TEAD-YAP inh = TEAD-YAP interaction inhibition, primary screen, TEAD-YAP interaction inhibitor project, luminescence, HEK-TIYL cells | inhibition, % at 9.12 µM | TEAD-Gal4/YAP UAS-luciferase luminescence | 640,000 compounds, 1.4% hits; in the data active = inhibition above about 32%
GPR151 activ = activators of human GPR151, primary screen, cell-based, PathHunter beta-arrestin, luminescence | 650,000 compounds, 1% hits | activation, % at 11.2 µM | PathHunter beta-arrestin GPR151 cells | G-protein coupled receptor 151 (Homo sapiens), Q8TDV0; in the data active = activation above about 4.9%
Target sequence (Q8TDV0 whole entry, looked up): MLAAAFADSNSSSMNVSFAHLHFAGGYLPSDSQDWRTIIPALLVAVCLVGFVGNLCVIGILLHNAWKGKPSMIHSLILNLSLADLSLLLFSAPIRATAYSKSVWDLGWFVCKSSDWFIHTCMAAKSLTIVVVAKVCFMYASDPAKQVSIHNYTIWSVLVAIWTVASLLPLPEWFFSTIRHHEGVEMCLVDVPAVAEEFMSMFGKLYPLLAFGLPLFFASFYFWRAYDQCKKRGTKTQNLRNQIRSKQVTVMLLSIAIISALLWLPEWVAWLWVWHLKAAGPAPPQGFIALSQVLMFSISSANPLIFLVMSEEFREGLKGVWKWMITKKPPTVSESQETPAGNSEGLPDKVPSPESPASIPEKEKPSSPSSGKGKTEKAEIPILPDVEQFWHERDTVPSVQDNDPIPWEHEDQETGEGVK
MITF primary = MITF inhibitors, primary screen, biochemical, AlphaScreen, human; AlphaScreen MITF homodimerization, bead proximity signal; inhibition, % at 2.6 µM; 650,000 compounds, 0.91% hits; AID 1259374, 2018; in the data active = inhibition above about 50%
FBW7 act = FBW7 E3 ligase activators, primary screen, biochemical, AlphaScreen, human; normalized activity (activation), % at 26.1 µM; 650,000 compounds, 0.13% hits; F-box/WD repeat-containing protein 7 (Homo sapiens), Q969H0; AlphaScreen FBW7–phospho-cyclin E peptide binding, activator screen; in the data active = normalized activity above about 1.9%;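 note: purified mutant Fbw7 with reduced substrate affinity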
GPR151 confirm = GPR151 activators, triplicate retest, confirmation, cell-based, PathHunter beta-arrestin, luminescence | shares compounds with GPR151 activ | GPR151 PathHunter beta-arrestin cells, 90 min; % of EA-reagent control over plate median | activation, % at 11.2 µM | 6,700 tested, under 10 active | AID 1508609, 2020;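 active = mean percent activation across replicates above the confirmation screen cutoff of 4.91%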
GPR119 counter = GPR119 activators in beta-arrestin cells, counter-screen for GPR151 activator project, cell-based, PathHunter beta-arrestin, luminescence, triplicate. shares compounds with GPR151 activ. 90 min; 0 = compound-well median, 100 = enzyme-acceptor control. activation, % at 11.2 µM. 6,700 compounds, 0.3% hits;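 active = mean percent activation in the counterscreen above 29.09%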;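 note: counterscreen on off-target GPR119 to flag nonselective hits from the GPR151 activator screen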
Large screens that a line does not name were inactive (follow-up assays come after a bar, where shown). Compounds with a hit are over-represented: about 3.4% of the library has one in this group of screens.

CCCNc1cc(C)nc(Nc2cccnc2)n1	none
CN(C(=O)CCl)c1nc(-c2ccc(F)cc2)cs1	GPR151 activ 6.1 | GPR151 confirm inactive | GPR119 counter inactive
CCCOC(=O)C1=C(C)N(C)C(=O)NC1c1ccccc1Cl (stereo unspecified)	none
Cc1ccc(Nc2nc(-c3cccc(C)c3)nc3ccccc23)cc1	none
Nc1sc(-c2ccccc2)cc1C(=O)N/N=C/c1cccs1	GPR151 activ 8.4 | GPR151 confirm inactive | GPR119 counter inactive
COc1ccc(Cn2nnnc2CN(CCCO)Cc2cc3cc(C)ccc3[nH]c2=O)cc1	GPR151 activ 6.7 | GPR151 confirm inactive | GPR119 counter inactive
CCS(=O)(=O)Nc1ccc(C2=NN(C(=O)c3ccco3)C(c3ccc(C)cc3)C2)cc1 (stereo unspecified)	none
Nc1c(C(=O)O)[nH]c(=O)[nH]c1=O	GPR151 activ 5.1 | GPR151 confirm inactive | GPR119 counter inactive
Cc1nc(N2CCC(C(=O)O)CC2)c2c(C)c(C)sc2n1	none
O=C(NCC(c1ccco1)N1CCOCC1)c1ccc(F)cc1 (stereo unspecified)	GPR151 activ 5.4 | GPR151 confirm inactive | GPR119 counter inactive
Nc1nc(Nc2ccc(Oc3ccccc3)cc2)cc(-c2csc3ccccc23)n1	TEAD-YAP inh 52, GPR151 activ 6.7 | GPR151 confirm inactive | GPR119 counter inactive
O=[N+]([O-])c1cccc(CSc2nc(NCC3CCCO3)c3ccccc3n2)c1 (stereo unspecified)	none
Cc1ccc(N=Cc2ccccc2O)cc1C#N	GPR151 activ 5.6 | GPR151 confirm inactive | GPR119 counter inactive
COc1ccccc1-c1nnc(NC(=O)CSC2=NCCS2)s1	GPR151 activ 5.6 | GPR151 confirm inactive | GPR119 counter inactive
O=C(CSc1nc2ccccc2[nH]1)Nc1ccccn1	none
COc1ccc(S(=O)(=O)N(C)CC(=O)Nc2cccc(F)c2)cc1OC	none
Cc1cccnc1NC(=S)NC(=O)c1cccc(Cl)c1	GPR151 activ 5.0 | GPR151 confirm inactive | GPR119 counter inactive
Cc1ccccc1CN1CCC(N2CCCC2)CC1	none
CCOC(=O)C1=C(C)OC(N)=C(C#N)C1c1ccc(OC)c(OCC)c1 (stereo unspecified)	GPR151 activ 5.2 | GPR151 confirm inactive | GPR119 counter inactive
COc1ccccc1OCC(=O)Nc1ccccc1C(=O)O	none
COc1ccc(CC(=O)Nc2ccc(S(=O)(=O)Nc3cc(OC)nc(OC)n3)cc2)cc1	none
Cc1ccc(S(=O)(=O)Nc2ccccc2C(=O)Nc2nc(-c3cccs3)cs2)cc1	none
OCC1CCN(C2CCCN(C3CCN(c4cccc(Cl)c4)CC3)C2)CC1 (stereo unspecified)	GPR151 activ 5.1 | GPR151 confirm inactive | GPR119 counter inactive
CCOc1cc(C)c(C(C)C)cc1S(=O)(=O)NC1CC(C)(C)NC(C)(C)C1	GPR151 activ 7.9 | GPR151 confirm inactive | GPR119 counter inactive
Cc1ccc(C2=NS(=O)(=O)N(C)C(C(=O)Nc3ccc(F)cc3F)=C2)cc1	GPR151 activ 11 | GPR151 confirm inactive | GPR119 counter inactive
Cc1cc(Cl)c(S(=O)(=O)NC(C(=O)O)c2ccccc2)cc1OCC(N)=O (stereo unspecified)	none
COc1cccc(C(=O)Nc2ccc(S(=O)(=O)Nc3cc(C)on3)cc2)c1	none
Cc1ncn(-c2ccc(Nc3ncc(Cl)c(-c4cn[nH]c4)n3)cc2)n1	none
O=C1N/C(=C/c2cc(Cl)c(O)c(Br)c2)C(=O)N1c1ccccc1	none
Cc1ccc(CN2CCN(C/C=C/c3ccc(F)cc3)CC2CCO)o1 (stereo unspecified)	GPR151 activ 12.6 | GPR151 confirm inactive | GPR119 counter inactive
CCCCNC(=O)/C(=C/c1ccco1)NC(=O)c1ccccc1I	GPR151 activ 9.2 | GPR151 confirm inactive | GPR119 counter inactive
Cn1c(=NC(=O)C2CC2)sc2cccc(F)c21	none
CNC(=O)C1=C(C)NC(=S)NC1c1ccccc1OC (stereo unspecified)	GPR151 activ 9.5 | GPR151 confirm inactive | GPR119 counter inactive
NS(=O)(=O)c1ccc(N/N=C/c2ccccc2Cl)c([N+](=O)[O-])c1	none
O=S(=O)(CCOc1ccccc1)N1CCN(c2ncccn2)CC1	GPR151 activ 6.2 | GPR151 confirm inactive | GPR119 counter inactive
CC(C)n1c2ccccc2c2n[nH]c(=S)nc21	GPR151 activ 6.7 | GPR151 confirm inactive | GPR119 counter inactive
c1ccc(-n2cnc3c(NCCN4CCOCC4)nc(Nc4ccncn4)nc32)cc1	none
CCCn1c(=O)[nH]c2c(C(N)=O)nc(-c3sccc3C)nc21	none
Cc1cc(C)c2[nH]c(=O)c(CN(CCCO)C(=O)c3ccccc3)cc2c1	none
CCC(C)c1ccccc1NS(=O)(=O)Cc1ccccc1 (stereo unspecified)	GPR151 activ 5.8 | GPR151 confirm inactive | GPR119 counter inactive
CCN(CC)C(=O)C1CCCN(c2nc(NCc3cccnc3)c3ncn(-c4ccsc4)c3n2)C1 (stereo unspecified)	TEAD-YAP inh 37, GPR151 activ 6.6 | GPR151 confirm inactive | GPR119 counter inactive
Cc1ccc(S(=O)(=O)c2cn(C)c3cc(N4CCN(C)CC4)c(F)cc3c2=O)cc1	none
CC(C)(C)c1nnc(Nc2cc(Cl)ccc2Cl)[nH]c1=O	GPR151 activ 5.7 | GPR151 confirm inactive | GPR119 counter inactive
O=C(COc1ccccc1)Nc1ccc(Cl)cn1	GPR151 activ 7.8 | GPR151 confirm inactive | GPR119 counter inactive
COC(=O)c1ccc(Oc2cc(C)nc(-c3ccccc3O)n2)cc1	none
COc1ccc(NC(=O)CCS(=O)(=O)c2ccc3c(c2)SCC(=O)N3)cc1OC	none
CCCCC1(CCCC)NC(=S)N(c2ccc(C)cc2)N1	GPR151 activ 11 | GPR151 confirm inactive | GPR119 counter inactive
O=C(NCCc1ccccc1)C1CC(=O)N(c2ccc(Br)cc2)C1 (stereo unspecified)	GPR151 activ 5.5 | GPR151 confirm inactive | GPR119 counter inactive
CC(C)(C)NC(=O)c1nn2c(C(F)(F)F)cc(-c3ccco3)nc2c1Br	none
Cc1ccc(C(=O)Nc2sccc2C#N)cc1C	none
CC(=O)NCC1Cc2cccc(-c3ccc(S(C)(=O)=O)cc3)c2O1 (stereo unspecified)	GPR151 activ 7.3 | GPR151 confirm inactive | GPR119 counter inactive
c1ccc(Oc2ccc(Nc3nc(N4CCc5ccccc5C4)nc4c3ncn4C3CCCCC3)cc2)cc1	none
CNC(=O)/C=C/c1cccc(C(F)(F)F)c1	GPR151 activ 6.1 | GPR151 confirm inactive | GPR119 counter inactive
CCN(CC)C(=O)c1ccc2c(=O)n(-c3ccc(F)cc3)c(=S)[nH]c2c1	GPR151 activ 5.0 | GPR151 confirm inactive | GPR119 counter inactive

Screening data: PubChem, The Scripps Research Institute Molecular Screening Center
